Screening results: PubChem BioAssay, National Center for Advancing Translational Sciences (NCATS)
ASM inhibitor: Inhibitors of Secretory Acid Sphingomyelinase (S-ASM): qHTS. Potency, µM (doses to about 57.5 µM), without a hit: top-dose activity change, negative = inhibition, usual class: inhibitors. Sphingomyelin phosphodiesterase (Homo sapiens), P17405. actives 0.006% (n = 340,000). placental ASM, HMU-PC fluorogenic substrate, 60 min. AID 504937, 2011; note: potency is the fitted concentration of half-maximal effect
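Steps: dispense placental human ASM, pin compound, wait 10 min at room temperature, add HMU-PC0 substrate at 9 uM final, incubate 60 min at 37 °C, add stop solution raising pH to 10, read fluorescence.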
MmCpn inh: Inhibitors of TCP-1 ring complex (TRiC) of Methanococcus maripaludis (MmCpn): qHTS; AID 504842, 2011; Chaperonin Mm-Cpn (Methanococcus maripaludis); Potency, µM (series often up to 76.9 µM), for inactives: top-dose activity, negative = inhibition, usual class: inhibitors; actives 0.031% (n = 330,000); purified Mm-Cpn ATPase, ADP Transcreener TR-FRET; note: potency is the fitted concentration of half-maximal effect; % is set by controls: 0 for no effect and ±100 for the full control effect; nearly all actives have a fitted effect of over 80% in size
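Reaction buffer contained 30 mM Tris pH 7.4, 100 mM KCl, 5 mM MgCl2 and 1 mM DTT. Mm-CPN (25 nM final) hydrolysed 10 uM ATP over 30 min at 37°C; ADP was read by HTRF.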
KCNH2 3.1 block: qHTS for Inhibitors of KCHN2 3.1: Mutant qHTS; Potassium voltage-gated channel subfamily H member 2, brain isoform KCNH2 3.1 (human); U2OS KCNH2 3.1, thallium flux FluxOr; hits give low values; activity change, % (tested at about 1.8 µM); actives 0.95% (n = 340,000);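 active = maximum activity change below -70%; inconclusive = maximum activity change from -70% to -50%; inactive = maximum activity change above -50%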;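 note: thallium influx rate constant from kinetic fluorescence after stimulation buffer; % is set by controls: 0 for no effect and ±100 for the full control effect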
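Thallium flux via FluxOr fluorescence (Red40 quencher, 45 min loading) in U2OS cells virally expressing the KCNH2 3.1 isoform (1.77 x 10^8 /mL virus, overnight at 37 C). Rate constants from 2-min kinetic reads post-stimulation, normalised to positive and negative controls.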
KCNH2 WT inh: qHTS for Inhibitors of KCHN2 3.1: Wildtype qHTS; activity change, % at 1.84 µM; U2OS, BacMam KCNH2, thallium flux FluxOr; hits give low values; actives 0.37% (n = 340,000); Voltage-gated inwardly rectifying potassium channel KCNH2 (Homo sapiens), Q12809;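 active = maximum activity change below -70%; inconclusive = maximum activity change between -70% and -50%; inactive = maximum activity change above -50%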; note: % is set by controls: 0 for no effect and ±100 for the full control effect
Target sequence (Q12809 whole entry, looked up): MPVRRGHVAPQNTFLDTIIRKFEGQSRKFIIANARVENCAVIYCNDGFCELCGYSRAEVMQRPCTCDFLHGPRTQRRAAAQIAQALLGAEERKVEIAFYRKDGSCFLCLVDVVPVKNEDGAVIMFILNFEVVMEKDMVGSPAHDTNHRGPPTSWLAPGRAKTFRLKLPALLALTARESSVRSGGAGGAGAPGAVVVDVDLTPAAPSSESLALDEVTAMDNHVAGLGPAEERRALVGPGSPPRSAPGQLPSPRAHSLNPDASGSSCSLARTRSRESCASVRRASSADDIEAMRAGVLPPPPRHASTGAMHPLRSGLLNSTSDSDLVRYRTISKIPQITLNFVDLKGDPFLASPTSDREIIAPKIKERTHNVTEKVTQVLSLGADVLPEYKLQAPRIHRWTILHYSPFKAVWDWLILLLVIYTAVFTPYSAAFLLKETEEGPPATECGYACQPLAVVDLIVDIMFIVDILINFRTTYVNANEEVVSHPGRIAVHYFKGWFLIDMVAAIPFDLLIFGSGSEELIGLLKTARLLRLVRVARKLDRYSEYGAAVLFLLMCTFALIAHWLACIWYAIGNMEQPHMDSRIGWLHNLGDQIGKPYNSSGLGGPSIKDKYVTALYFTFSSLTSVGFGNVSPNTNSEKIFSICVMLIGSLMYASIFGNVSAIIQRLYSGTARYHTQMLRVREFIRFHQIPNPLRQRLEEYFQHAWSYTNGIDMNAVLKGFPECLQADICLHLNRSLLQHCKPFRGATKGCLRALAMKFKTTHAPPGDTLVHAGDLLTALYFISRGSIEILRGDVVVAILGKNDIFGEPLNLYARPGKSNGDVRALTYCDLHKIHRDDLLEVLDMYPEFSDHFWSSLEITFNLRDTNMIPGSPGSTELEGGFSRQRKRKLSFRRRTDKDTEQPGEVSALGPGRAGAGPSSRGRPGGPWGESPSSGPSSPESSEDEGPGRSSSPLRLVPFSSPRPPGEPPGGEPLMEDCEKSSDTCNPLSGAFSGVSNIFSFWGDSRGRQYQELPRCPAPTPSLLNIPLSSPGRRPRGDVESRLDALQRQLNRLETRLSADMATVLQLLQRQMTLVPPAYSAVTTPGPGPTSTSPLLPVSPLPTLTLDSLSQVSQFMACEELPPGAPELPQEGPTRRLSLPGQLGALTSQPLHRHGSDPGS
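U2OS cells were transduced with wild-type KCNH2 virus (2.03 x 10^8 / mL) for 4 h at room temperature, then cultured overnight at 37 C. Thallium flux was read with FluxOr dye. Rate constants were normalized to DMSO controls.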
uPA surface inh: qHTS for Inhibitors of Cell Surface uPA Generation. Potency, µM (series often up to 38.3 µM), without a hit: at the top dose activity change, negative = inhibition, hits mostly inhibitors. cell surface uPA generation assay, qHTS. actives 0.31% (n = 330,000); active = well fitted inhibition curve with a large enough effect; inconclusive = small, poorly fitted or top-dose-only effect; inactive = no such curve, though single readings can be large or run the other way; tested in mouse RAW 264.7 cells; note: potency is the fitted concentration of half-maximal effect; % is set by controls: 0 for no effect and ±100 for the full control effect; nearly all actives have a fitted effect of over 55% in size
p53 reactivation: qHTS assay for re-activators of p53 using a Luc reporter; AID 504706, 2011; H1299 p53-A138V BP100-luciferase reporter, luminescence, 24 h; actives 0.063% (n = 320,000); Potency, µM (top dose mostly 92.2 µM), for inactives: at the top dose activity change, positive = activation, most hits filed as activators; note: potency is the fitted concentration of half-maximal effect; % of control where 0% means no effect; nearly all actives have a fitted effect of over 45% in size
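p53-null H1299 cells stably carrying temperature-sensitive p53-A138V and a BP100-luciferase reporter were pinned with compounds (4-point, 1:5 series) and held 24 hrs at 37 deg C. Luminescence was read 10 min after detection reagent.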
* marks the source's active call; other numbers are inactive results; i = inactive; ? = inconclusive; . = no result shown; + = active, no number. Compounds with a hit are over-represented: about 1.4% of the library has one in this group of screens. Unless noted, calls come from the whole dose curve; as a rule, active = well fitted curve in the direction sought with a large enough effect; inconclusive = small, poorly fitted or top-dose-only effect, or another doubt; inactive = no such curve, though single readings can be large; an effect the other way counts as inactive or inconclusive.

SMILES | ASM inhibitor | MmCpn inh | KCNH2 3.1 block | KCNH2 WT inh | uPA surface inh | p53 reactivation
O=C1c2[nH]nc(-c3ccccc3O)c2C(c2cccc(Cl)c2)N1CC1CCCO1 (stereo not given) | -11.8% | 0.9% | -191.3* | -137.0* | -6.1% | -11.9%
CCN(CC)CCC(c1ccc(N(C)C)cc1)c1c(OC)cc(OC)c2c(-c3ccccc3)cc(=O)oc12 (stereo not given) | -0.2% | -0.1% | -112.3* | 2.3 | -24.7% | -0.3%
CC(C)c1ccc(NC(=O)COC(=O)Cn2cnc3c2c(=O)n(C)c(=O)n3C)cc1 | . | . | 8.1 | -2.4 | . | .
CN1CCN(S(=O)(=O)c2cccc(C(=O)N(C)CC(=O)Nc3ccc(Cl)c(Cl)c3)c2)CC1 | -5.0% | . | 28.6 | -0.3 | -22.9% | .
CCN1CCN(c2ccc(S(=O)(=O)N3CCCCC3)cc2NC(=O)COc2ccc(F)cc2Cl)CC1 | 2.4% | -1.4% | -79.9* | -1.1 | -15.7% | ?
N#Cc1ccccc1NC(=O)C1CCCO1 (stereo not given) | . | . | 10.5 | -8.1 | . | .
CCCN(CCC)C(=O)c1cc([N+](=O)[O-])cc2c1-c1ccc([N+](=O)[O-])cc1C2=C(C#N)C#N | -6.3% | 0.5% | -6.0 | -2.2 | ? | -10.6%
Oc1c(C(c2ccc(Cl)cc2)N2CCCC2)cc(Cl)c2cccnc12 (stereo not given) | -2.2% | 0.9% | -23.4 | 0.8 | ? | 12.2%
O=C(CSc1ccc(Cl)cc1)NNC(=O)c1ccncc1 | 3.6% | 0.3% | 1.2 | 6.8 | 10.6% | -3.4%
OC(COC(c1ccc(Cl)cc1)c1ccc(Cl)cc1)CN1CCc2ccccc2C1 (stereo not given) | -23.9% | -1.9% | . | -70.7* | -7.9% | -5.5%
COC(=O)CCC(=O)OC1(C)C(=O)C=C2C=C(C3CC3)N(CCCCO)C=C2C1=O (stereo not given) | 11.8% | 0.2% | 16.8 | -4.6 | 5.9% | 0.7%
COCCSc1ccccc1C(=O)N1CCCC1 | 6.0% | -0.1% | 10.5 | -8.6 | -0.1% | 2.7%
Cc1cccc(Nc2nc(N)nc(CN3CCN(c4ccccc4)CC3)n2)c1 | 0.0% | 0.7% | ? | 20.4 | 3.2% | -4.9%
O=C(COC(=O)c1cccc(S(=O)(=O)NCc2ccccc2)c1)c1ccccc1 | . | 1.4% | -84.2* | 6.8 | -2.8% | 9.3%
CCOC(=O)C(=O)NCC(c1cccs1)S(=O)(=O)c1ccc(F)cc1 (stereo not given) | -1.0% | 0.7% | -137.5* | -9.7 | -0.6% | -1.5%
O=C(Nc1cc(S(=O)(=O)N2CCOCC2)ccc1Cl)c1cc2ccccc2o1 | -2.4% | 1.0% | 0.9 | 22.5 | -2.4% | 7.7%
COc1cc(OC)c2c(-c3cccc(-c4ccc(NC(C)=O)cc4)c3)cc(=O)oc2c1 | 27.2% | -1.2% | . | -2.5 | ? | ?
COc1ccc(S(=O)(=O)Nc2ccccc2OC)cc1NC(=O)c1cc2ccccc2oc1=O | -8.2% | -0.1% | -4.4 | 9.0 | 0.5% | 22.4µM*
CN(C)c1cc(-c2ccc(Cl)c(Cl)c2)oc(=O)c1Cl | -0.7% | -0.5% | -97.8* | 2.1 | 6.4% | 3.0%
CC(C)C#Cc1cnc2c(c1)C(=O)N([C@H](C)CO)C[C@@H](C)[C@H](CN(C)C(=O)Nc1ccccc1F)O2 | . | . | 0.2 | -3.6 | . | .
COc1ccccc1Nc1nc(N)nc(CN2CCN(Cc3ccccc3)CC2)n1 | -0.2% | 0.2% | -76.9* | -21.0 | . | 1.5%
CCOc1ccc(N(CC(=O)NC2CCCCC2)C(=O)CCC(=O)Nc2nccs2)cc1 | 8.2% | -1.0% | -90.8* | 5.5 | 1.9% | 0.3%
CCn1c2ccccc2c2c3ncc4cccn4c3ccc21 | i | ? | 10.0 | -11.7 | -5.9% | 28.2µM*
C=CCN1N=C(/C=C/c2ccc(C)cc2)CCC1=O | 4.3% | 0.1% | -108.4* | 1.6 | 4.3% | 6.0%
Cc1ccc(N(CC(O)CN2CCCC2)S(=O)(=O)c2ccc(C)cc2)cc1 (stereo not given) | -1.7% | -0.8% | -104.5* | -47.5 | -6.9% | -7.0%
SMILES | ASM inhibitor | MmCpn inh | KCNH2 3.1 block | KCNH2 WT inh | uPA surface inh | p53 reactivation
CCN(CC)CC(O)COc1ccccc1C(=O)CCc1ccccc1 (stereo not given) | -6.8% | 0.4% | -71.1* | 24.8 | -4.9% | 3.6%
O=C1C=C(c2ccc3ncccc3c2)C[C@@H](c2ccc(F)cc2)C1 | -8.3% | 0.1% | -2.6 | 1.1 | -7.0% | -40.0%
CC1(C2CC2)NC(=O)N(CC(=O)Nc2cc(S(=O)(=O)N3CCCCC3)ccc2Cl)C1=O (stereo not given) | 1.6% | 3.3% | -4.0 | -3.1 | ? | -20.2%
O=[N+]([O-])c1ccc(NC(c2ccccc2)c2ccc3cccnc3c2O)cc1 (stereo not given) | -16.4% | . | -70.8* | -11.9 | -9.9% | .
Clc1ccccc1CSc1cnnc2ccccc12 | -12.3% | . | 2.5 | 11.5 | -4.1% | .
CC(C)c1cc(C(C)C)c(S(=O)(=O)N2CCNCC2)c(C(C)C)c1 | 3.6% | . | 5.1 | -10.1 | -5.9% | .
CCN1CCN(c2ccc(S(=O)(=O)N3CCCCC3)cc2NC(=O)c2ccc(F)cc2)CC1 | 4.0% | 1.8% | -10.5 | 4.2 | -3.0% | 5.1%
CCCCCN1CSC(=S)N(Cc2ccccc2)C1 | -6.0% | 0.0% | -21.6 | -73.9* | -8.0% | 5.0%
O=C(NC1CCS(=O)(=O)C1)c1ccc(S(=O)(=O)N2CCCC2)cc1 (stereo not given) | 5.0% | ? | 26.2 | -8.3 | 3.4% | 0.2%
O=C(Nc1cc(F)cc(F)c1)c1sc(Cl)nc1-c1ccccc1 | -1.7% | 50.1µM* | 3.5 | 15.4 | -1.3% | 7.1%
Cc1ccccc1C(=O)NCC(c1ccco1)N1CCc2ccccc2C1 (stereo not given) | 3.5% | 39.8µM* | 1.2 | 6.6 | -8.3% | 6.8%
Cn1cc(C(=O)N/N=C/C(Br)=C\c2ccccc2)ccc1=O | 3.5% | 0.4% | 6.6 | 5.2 | -6.4% | -7.6%
CCOc1ccc(N2CC(C(=O)Nc3ccc(N4CCOCC4)cc3)CC2=O)cc1 (stereo not given) | -1.9% | 0.0% | 13.6 | -103.9* | -2.4% | -8.3%
Cc1ccc(OCC(=O)Nc2ccccc2N2CCCC2)c(C)c1 | -3.3% | -4.7% | -10.9 | + | -4.5% | -2.2%
C=CCN1N=C(/C=C/c2ccc(OC)cc2)CCC1=O | 2.2% | 0.7% | 11.5 | -11.1 | 1.7% | 11.4%
Cc1nonc1C(=O)N/N=C/c1ccc([N+](=O)[O-])o1 | -3.0% | -1.6% | 8.1 | 2.9 | ? | -8.2%
